# Screening data: PubChem BioAssay, National Center for Advancing Translational Sciences (NCATS)
# Sampled rows, rich in hits. Any-hit rate of the full collection: about 19%.
# AMA1-RON2 inh = qHTS for Inhibitors of AMA1-RON; Towards Development of Antimalarial Drug Lead: Primary Screen | AlphaScreen AMA1-biotinylated RON2 peptide binding | Potency, µM (doses to about 58.2 µM), for the others: at the highest dose activity change, negative = inhibition, actives largely listed as inhibitors | actives 0.2% (n = 360,000);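 further: potency means the concentration at half of the fitted maximal effect; 0% = vehicle wells and -100% = peptide control; nearly all actives have a fitted effect of over 45% in size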
#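 AMA1 (3D7) with his tag at 25 nM final met compounds first, then biotinylated RON2 peptide at 25 nM; detection used donor plus acceptor beads, 10 µg/mL apiece, read by AlphaScreen after 30 min at room temperature.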
# CHX counter = Cycloheximide Counterscreen for Small Molecule Inhibitors of Shiga Toxin. max response, %. cell reporter, cycloheximide protein synthesis inhibition counterscreen. actives 12% (n = 300,000); in the data active means max response mostly above about 13%, no sharp cut-off; inactive means mostly below about 14%; further: read at 38.3 µM for the half of the compounds with a filed dose; 0% is about no effect
# Shiga inhibitor = A qHTS for Small Molecule Inhibitors of Shiga Toxin; Vero cells, Shiga toxin protein synthesis inhibition reporter; inhibition, % at 38.7 µM; actives 9.2% (n = 290,000); in the data active means inhibition mostly above about 28%, no sharp cut-off; inactive means mostly below about 43%; further: 0% is about no effect
# SARS PLP yeast = qHTS of Yeast-based Assay for SARS-CoV PLP; Potency, µM (titrated, usually from 32.9 µM), for the others: at the highest dose activity, positive = growth rescue, most hits filed as activators; actives 0.19% (n = 330,000); S. cerevisiae expressing SARS-CoV PLpro, growth rescue; AID 485353, 2010; calls by dose curve; further: potency means the concentration at half of the fitted maximal effect; 0% is about no effect; nearly all actives have a fitted effect of over 55% in size
# Pf growth 96h = Primary qHTS for delayed death inhibitors of the malarial parasite plastid, 96 hour incubation; P. falciparum luciferase reporter growth, 96 h; Potency, µM (top dose mostly 28.7 µM), inactives show at the highest dose activity change, negative = inhibition, most hits filed as inhibitors; actives 6.9% (n = 320,000); AID 504834, 2011; further: potency means the concentration at half of the fitted maximal effect; on the % scale 0 is the no-effect control and ±100 the full control effect
#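 Cell-based qHTS: luciferase-tagged P. falciparum in erythrocytes (2% hematocrit, 0.05% parasitemia final) incubated with compounds for 96 hours, 37 C, 5% CO2; luciferase detection reagent then added and luminescence measured.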
# Pf growth 48h = Primary qHTS for delayed death inhibitors of the malarial parasite plastid, 48 hour incubation | actives 5.9% (n = 310,000) | Potency, µM (doses to about 28.7 µM), for inactives: at the highest dose activity change, negative = inhibition, most hits filed as inhibitors | P. falciparum luciferase growth in erythrocytes, 48 h; further: potency means the concentration at half of the fitted maximal effect; on the % scale 0 is the no-effect control and ±100 the full control effect
#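 First compound was added to culture medium, then infected red cells at 0.1% parasitemia and 2% hematocrit (final). After incubation at 37 C under 5% CO2, luciferase detection reagent was dispensed and light output recorded.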
# An asterisk follows results filed as active; i = inactive; ? = inconclusive; . = no result given; + = active, no number; [ ] = another dose, or the depositor's remark. Unless noted, the call rests on the fitted dose curve; in most records, active means well fitted curve in the direction sought with a large enough effect; inconclusive means small, poorly fitted or top-dose-only effect, or another doubt; inactive means no such curve, though single readings can be large; an effect the other way counts as inactive or inconclusive.
SMILES,AMA1-RON2 inh,CHX counter,Shiga inhibitor,SARS PLP yeast,Pf growth 96h,Pf growth 48h
CC(=O)/C=C1\OCc2cc(OCc3ccccc3)ccc21,-10%,.,.,.,.,.
Cc1ccc(SCc2nc3ncccn3c2Br)cc1,11%,28*,37,0%,-5%,-18%
CC1CCc2nc(NC(=O)c3ccc(N4C(=O)CCC4=O)cc3)sc2C1 (stereo not drawn),14%,13*,35*,16%,9%,?
CCCN(CCC)S(=O)(=O)c1ccc(NC(=O)Cc2cccs2)cc1,-3%,1,16,-11%,?,.
COc1cccc(NC(=O)c2ccc(NC(=O)C3CC(=O)OC34CCCCC4)cc2)c1 (stereo not drawn),0%,-9,-12,0%,?,?
COc1ccc(N(C(=O)/C=C/c2ccccc2)C2=CC3CCC(C2)N3C)cc1 (stereo not drawn),-6%,-2,-22,0%,-33%,?
Cc1ccc(Oc2ncnc3sccc23)cc1,-1%,55*,91*,20%,63%,86%
Cc1nn(-c2ccccc2)cc1/C=N/NC(N)=S,63%,13,40*,2%,?,?
O=C(Nc1ccc2c(c1)OCO2)N1CCN(C(=O)C2CCCO2)CC1 (stereo not drawn),1%,12,22,2%,.,2%
CCc1cccc(CC)c1NC1=NCCN1,.,-3,-6,.,.,.
O=C(NC(=S)Nc1nc2c(s1)CCCC2)c1ccccc1,42%,58*,95*,17%,-13%,146%
COC(=O)C(CCSC)NC(=O)c1cn(-c2ccc(OC)cc2)c(=O)c2ccccc12 (stereo not drawn),4%,1,-4,1%,?,?
Nn1c(Cc2ccccc2)n[nH]c1=S,43%,18*,50,2%,25%,3%
Cc1ccc(NC(=O)c2cc(-c3ccc4c(c3)OCO4)on2)cc1C,10%,-1,-7,9%,-21%,24%
CN(C)C(=O)Oc1noc2cc(Cl)ccc12,-10%,10,17,0%,3.3µM*,?
O=C(CCn1cnnn1)Nc1ccc(Cl)c(Cl)c1,4%,-6,-2,1%,2%,24%
COc1ccc(C(=O)C2CCCN(C/C=C/c3ccccc3OC)C2)c(OC)c1 (stereo not drawn),-5%,-3,-6,-1%,25%,?
O=C(CC1SC(=O)N(c2ccccc2)C1=O)Nc1ccc(Cl)cc1 (stereo not drawn),67%,14*,46,-6%,37%,20%
Cc1cc(NC(=O)c2n[nH]c(=O)c3ccccc23)ccc1Br,-3%,-1,17,-1%,?,25%
CCOC(=O)c1sc2ncn(/N=C/c3ccccn3)c(=O)c2c1C,.,-2,8,20%,6.6µM*,10%
O=C(Nc1cccnc1)c1ccc(Cl)c(S(=O)(=O)N2CCc3ccccc32)c1,7%,6,5,-2%,3.7µM*,2.6µM*
O=C(CNc1ccc(C(F)(F)F)cc1)Nc1cccc(S(=O)(=O)N2CCCC2)c1,4%,.,.,2%,?,?
CN1CCN(C2CCCCCC2)CC1,-8%,-2,3,-7%,2%,0%
CC(=O)c1ccc2c(c1)C1C(Cl)C(Sc3ccccc3[N+](=O)[O-])CC1C(c1ccccc1)N2 (stereo not drawn),-29%,-2,-3,0%,?,?
CCC(=O)Nc1ccc(NC(=O)c2ccccn2)cn1,82%,35*,47*,-4%,0%,115%
SMILES,AMA1-RON2 inh,CHX counter,Shiga inhibitor,SARS PLP yeast,Pf growth 96h,Pf growth 48h
O=C(NCc1ccccc1)c1cccc(NC(=O)C2CCCC2)c1,1%,.,.,.,.,.
COc1ccc(CN2CCN(C(=O)CCC(=O)Nc3nnc(C4CCCCC4)s3)CC2)cc1F,1%,-6,-11,-5%,12µM*,-27%
CC1(C)Cc2c(sc3c2c(=N)n(Cc2ccco2)c(=O)n3Cc2ccc(F)cc2)CO1,-14%,1,-7,-13%,?,?
Cc1ccc2c(c1)C1CN(C)CCC1N2C(=O)c1cccc(S(=O)(=O)N2CC(C)CC(C)C2)c1 (stereo not drawn),-9%,-3,-8,-5%,13µM*,?
CCN(CC)S(=O)(=O)c1ccc(N2CCc3ccccc3C2)nc1,8%,37*,26,-11%,-23%,?
C=C(C)Cn1c(SCC(=O)O)nc2c1c(=O)[nH]c(=O)n2C,-3%,-1,1,-2%,9%,4%
CC(C)C(=O)OCc1cn(-c2ccc(Cl)c(Cl)c2)nn1,27%,10,14,-1%,-2%,i
CN1CCN(S(=O)(=O)c2ccc(Nc3ccc(F)cc3)c([N+](=O)[O-])c2)CC1,5%,.,.,2%,-21%,7%
CCOC(=O)c1ccc(NC(=O)Nc2ccccn2)cc1,8%,24*,61*,-2%,?,134%
O=C(O)c1cc(S(=O)(=O)Nc2cc(Cl)ccc2Oc2ccccc2)ccc1O,-10%,.,.,-6%,13%,6%
C[C@@H]1CC=C[C@H]2[C@H]1C(=O)N(Cc1ccccc1)[C@H]2c1ccc2ccccc2c1,1%,-3,-3,-16%,3.7µM*,10µM*
COC(=O)c1ccc2c(=O)[nH]c(CSc3nc(C)cs3)nc2c1,2%,28*,67*,1%,27%,75%
COc1ccc(CCNC(=O)c2ccccc2NS(=O)(=O)c2cc(C(=O)O)ccc2OC)cc1,-2%,-4,-6,1%,-3%,-19%
COC(=O)c1ccc(NC(=O)C(=O)N2CCN(C(=S)Nc3cccc(C)c3C)CC2)cc1,-7%,-1,-6,-35%,0.47µM*,3%
Cc1cc(S(=O)(=O)NCCCN2CCOCC2)c(Cl)cc1Cl,1%,-2,-3,0%,58%,19%
CCNc1nc2nonc2nc1NCC,3%,-1,-3,3%,?,36%
O=C(CNc1cccc(S(=O)(=O)N2CCOCC2)c1)Nc1cccc(Br)c1,-14%,.,.,-1%,9.3µM*,6.6µM*
COc1cc(S(=O)(=O)NCC2CCCO2)ccc1Br (stereo not drawn),-11%,-5,-13,6%,37%,.
O=C(CNc1cccc(S(=O)(=O)N2CCOCC2)c1)Nc1ccc(C(F)(F)F)cc1,0%,.,.,5%,7.4µM*,6.6µM*
CCC(=O)N1CCN(c2ccnc3cc(Cl)ccc23)CC1,-7%,-2,-2,-1%,12µM*,13µM*
